Shiga inhibitor: inhibitors of Shiga toxin in Vero cells; Vero cells, Shiga toxin protein synthesis inhibition reporter; hit rate 9.2% among 290,000; inhibition, % at 38.7 µM; AID 2315; in the data active means inhibition mostly above about 28%, no sharp cut-off; inactive means mostly below about 43%; further: 0% is about no effect
Cycloheximide cs: counter-screen for Shiga toxin inhibitors: cycloheximide protein synthesis inhibition; cell reporter, cycloheximide protein synthesis inhibition counterscreen; max response, %; hit rate 12% among 300,000; AID 2314; in the data active means max response mostly above about 13%, no sharp cut-off; inactive means mostly below about 14%; further: read at 38.3 µM for the half of the compounds with a filed dose; 0% is about no effect
NS1 function inh: blocks influenza NS1 protein function. Potency, µM (series often up to 46.1 µM), inactives show top-dose activity, positive = more growth. hit rate 0.4% among 270,000. AID 2326; further: potency means the concentration at half of the fitted maximal effect; actives are rising curves; nearly all actives have a fitted effect of over 50% in size
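OD600 was taken as the measure of yeast growth restored by compound in an NS1-expressing S. cerevisiae strain. Cells had been washed out of glucose medium and diluted 1:100 into galactose -URA medium, pH 6.0.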
Pf growth 48h: inhibits P. falciparum growth in the first generation, 48 h. Potency, µM (top dose mostly 28.7 µM), without a hit: top-dose activity change, negative = inhibition, most hits filed as inhibitors. hit rate 5.9% among 310,000. P. falciparum luciferase growth in erythrocytes, 48 h; active means well fitted inhibition curve with a large enough effect; inconclusive means small, poorly fitted or top-dose-only effect, or another doubt; inactive means no such curve, though single readings can be large or run the other way; further: potency means the concentration at half of the fitted maximal effect; on the % scale 0 is the no-effect control and ±100 the full control effect
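Luminescence readout; reporter = integrated firefly luciferase in P. falciparum. RBC culture at 2% hematocrit, 0.1% parasitemia final, 37 C/5% CO2; decreased signal taken as growth inhibition.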
Pf growth 96h: P. falciparum growth inhibition at 96 hours; hit rate 6.9% among 320,000; P. falciparum luciferase reporter growth, 96 h; Potency, µM (series often up to 28.7 µM), for inactives: top-dose activity change, negative = inhibition, usual class: inhibitors; AID 504834; active means well fitted inhibition curve with a large enough effect; inconclusive means small, poorly fitted or top-dose-only effect, or another doubt; inactive means no such curve, though single readings can be large or run the other way; further: potency means the concentration at half of the fitted maximal effect; on the % scale 0 is the no-effect control and ±100 the full control effect
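Delayed-death screen, second-generation endpoint: infected erythrocytes, 2% hematocrit, 0.05% parasitemia final; 96 hours at 37 C, 5% CO2; luciferase detection reagent; luminescence decrease equals reduced growth.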
SARS PLP yeast: SARS-CoV PLP inhibition in yeast. S. cerevisiae expressing SARS-CoV PLpro, growth rescue. Potency, µM (top dose mostly 32.9 µM), inactives show at the highest dose activity, positive = growth rescue, actives largely listed as activators. hit rate 0.19% among 330,000; further: potency means the concentration at half of the fitted maximal effect; 0% is about no effect; nearly all actives have a fitted effect of over 55% in size
Starred values were filed as active, the others as inactive. An excerpt weighted towards active compounds, which were near 21% of everything screened. Unless noted, the call rests on the fitted dose curve.

Results for COc1ccc(CNC(=O)N2CCc3ccccc3C2)cc1Cl ?
Shiga inhibitor: -1.1; Cycloheximide cs: 13.7*; NS1 function inh: -36.2%; Pf growth 48h: 12.5%; Pf growth 96h: 3.2%; SARS PLP yeast: 2.0%

How did COc1ccccc1CCNC(=O)C(=O)c1cn(CC(=O)N2CCOCC2)c2ccccc12 do in these assays?
Shiga inhibitor: 80.1*; Cycloheximide cs: 61.0*; NS1 function inh: -8.3%; Pf growth 48h: 27.9%; Pf growth 96h: inconclusive; SARS PLP yeast: 5.2%

What do the screens show for `COc1ccc(CNC(=O)C(=O)c2cn(CC(=O)N3CCCC3)c3ccccc23)cc1`?
Shiga inhibitor: 81.2; Cycloheximide cs: 18.5*; NS1 function inh: 1.2%; Pf growth 48h: 66.0%; Pf growth 96h: inconclusive; SARS PLP yeast: 1.0%

Results for CN(C(=O)COc1ccc(Cl)cc1Cl)c1nnc(C23CC4CC(CC(C4)C2)C3)s1 ?
Shiga inhibitor: -9.7; Cycloheximide cs: -5.4; NS1 function inh: 6.8%; Pf growth 48h: inconclusive; Pf growth 96h: 13.1µM*; SARS PLP yeast: 0.2%

What do the screens show for `Cc1ccc(-n2c(-c3ccncc3)n[nH]c2=S)cc1`?
Shiga inhibitor: 168.3*; Cycloheximide cs: 31.3*; Pf growth 48h: -3.0%; Pf growth 96h: 20.7%; SARS PLP yeast: 0.4%

What do the screens show for `COC(=O)c1sc(NC(=O)C(C)c2ccccc2)nc1C` (centres undefined)?
Shiga inhibitor: 42.3; Cycloheximide cs: 9.4; NS1 function inh: -16.1%; Pf growth 48h: 4.4%; Pf growth 96h: inconclusive; SARS PLP yeast: -40.8%

Results for Cc1nc2ccc(C(=O)OCc3ccccc3Br)cc2nc1C ?
Shiga inhibitor: 18.6; Cycloheximide cs: 14.7; NS1 function inh: -2.5%; Pf growth 48h: 6.8%; Pf growth 96h: 48.8%; SARS PLP yeast: 52.9%

Results for Cc1nnc(SCC(=O)NC2CC2)n1-c1ccccc1 ?
Shiga inhibitor: -9.0; Cycloheximide cs: 1.8; NS1 function inh: 5.6%; Pf growth 48h: 7.8%; Pf growth 96h: 4.65µM*; SARS PLP yeast: inconclusive

Results for Cc1cc(C)cc(C(=O)Nc2ccc(N3CCCC3)cc2)c1 ?
Shiga inhibitor: 72.0*; Cycloheximide cs: 49.8*; NS1 function inh: 2.4%; Pf growth 48h: -16.6%; Pf growth 96h: 12.9%; SARS PLP yeast: -0.4%

Results for Cc1ccc(NC(=O)CCNS(=O)(=O)c2ccc3c(c2)CCC(=O)N3)cc1F ?
Shiga inhibitor: 6.8; Cycloheximide cs: -1.1; NS1 function inh: 1.8%; Pf growth 48h: 49.9%; Pf growth 96h: 9.28µM*; SARS PLP yeast: 0.0%

Results for CCOC(=O)c1c(NC(=O)COc2cccc3c2CCN(CC)C3=O)sc2c1CCC2 ?
Shiga inhibitor: -0.9; Cycloheximide cs: -2.0; NS1 function inh: 4.3%; Pf growth 48h: -6.6%; Pf growth 96h: inconclusive; SARS PLP yeast: -0.2%

How did CCN(CC)CCCNC(=O)CN1N=C(c2ccc(OC)cc2)CCC1=O do in these assays?
Shiga inhibitor: 3.8; Cycloheximide cs: -3.7; NS1 function inh: 7.6%; Pf growth 48h: 42.0%; Pf growth 96h: 1.3%; SARS PLP yeast: -0.3%

What do the screens show for `CN(C)c1ccc(N2C(=O)CC(Sc3ccccc3C(=O)O)C2=O)cc1` (centres undefined)?
Shiga inhibitor: -2.9; Cycloheximide cs: -1.5; NS1 function inh: -29.9%; Pf growth 48h: 9.8%; Pf growth 96h: 40.7%; SARS PLP yeast: -92.4%

What do the screens show for `O=C(Nc1cccc(S(=O)(=O)NCc2ccco2)c1)c1cc(-c2ccccc2)nc2ccccc12`?
Shiga inhibitor: 22.9; Cycloheximide cs: 36.3*; NS1 function inh: 7.9%; Pf growth 48h: -2.4%; Pf growth 96h: inconclusive; SARS PLP yeast: -6.6%

What do the screens show for `Cc1ccc(S(=O)(=O)n2c(N)nc3ccccc32)cc1`?
Cycloheximide cs: -2.4; NS1 function inh: 3.3%; Pf growth 48h: 22.8%; Pf growth 96h: -29.0%; SARS PLP yeast: -3.2%

How did Cc1nc(Nc2ccccc2)sc1C(=O)c1ccccc1 do in these assays?
Shiga inhibitor: 58.3*; Cycloheximide cs: 46.9*; NS1 function inh: -9.4%; Pf growth 48h: 26.2%; Pf growth 96h: inconclusive; SARS PLP yeast: -5.2%

Results for O=C(NCCOc1ccc(F)cc1)C1CCC(=O)N(CC2CCCCC2)C1 (centres undefined) ?
Shiga inhibitor: 15.5; Cycloheximide cs: 6.8; NS1 function inh: -9.6%; Pf growth 48h: inconclusive; Pf growth 96h: inconclusive; SARS PLP yeast: 26.8%

What do the screens show for `O=C(NC1=C(NC2CCS(=O)(=O)C2)C(=O)c2ccccc2C1=O)c1ccccc1` (centres undefined)?
Shiga inhibitor: 38.6; Cycloheximide cs: 21.1; NS1 function inh: -8.0%; Pf growth 48h: 1.65µM*; Pf growth 96h: inconclusive; SARS PLP yeast: -3.2%

What do the screens show for `CCOc1ccc(S(=O)(=O)N(C)c2ccc(OCC(=O)Nc3nccs3)cc2)cc1`?
Shiga inhibitor: 11.7; Cycloheximide cs: 5.9; Pf growth 48h: 1.85µM*; Pf growth 96h: inconclusive; SARS PLP yeast: 0.1%

What do the screens show for `COc1cc(OC)c2c(-c3ccccc3)cc(=O)oc2c1C(CCN1CCCC(C)C1)c1ccc(N(C)C)cc1` (centres undefined)?
Shiga inhibitor: 3.0; Cycloheximide cs: -3.9; NS1 function inh: -55.2%; Pf growth 48h: inconclusive; Pf growth 96h: inconclusive; SARS PLP yeast: 2.6%

What do the screens show for `COc1ccc(C(=O)NCCOc2ccccc2)cc1S(=O)(=O)N1CCOCC1`?
Pf growth 48h: inconclusive; Pf growth 96h: -29.7%; SARS PLP yeast: -7.4%

What do the screens show for `COc1ccc(-c2nnn(CC(=O)NCCc3c[nH]c4ccccc34)n2)cc1OC`?
Shiga inhibitor: -4.9; Cycloheximide cs: -1.3; NS1 function inh: 11.7%; Pf growth 48h: -6.6%; Pf growth 96h: 37.4%; SARS PLP yeast: -5.2%

Results for CN(C)S(=O)(=O)NC(c1ccccc1)c1ccccc1 ?
Shiga inhibitor: 17.1; Cycloheximide cs: -2.1; NS1 function inh: -7.1%; Pf growth 48h: -1.7%; Pf growth 96h: 0.9%; SARS PLP yeast: -6.2%

Results for CC1CCN(C(=O)CN(c2cccc(F)c2)S(C)(=O)=O)CC1 ?
Shiga inhibitor: 25.5; Cycloheximide cs: -1.0; NS1 function inh: 8.4%; Pf growth 48h: 0.0%; Pf growth 96h: 14.2%; SARS PLP yeast: 0.6%

Results for O=C(Nc1ccc2ccccc2c1)C(=O)C1C(=O)Nc2ccccc21 (centres undefined) ?
Shiga inhibitor: 66.3*; Cycloheximide cs: 31.6*; NS1 function inh: 0.8%; Pf growth 48h: 47.6%; Pf growth 96h: 95.1%; SARS PLP yeast: -0.9%

What do the screens show for `COc1ccccc1/C=C\C=N\NC(=O)c1ccco1`?
Shiga inhibitor: 153.2*; Cycloheximide cs: 38.6*; NS1 function inh: 0.4%; Pf growth 48h: -9.4%; Pf growth 96h: -21.4%; SARS PLP yeast: -1.3%

Results for COc1ccc(CC(=O)N/N=C/c2sccc2C)cc1 ?
Shiga inhibitor: 23.7; Cycloheximide cs: 8.5; NS1 function inh: -8.5%; Pf growth 48h: 12.3%; Pf growth 96h: 26.3%; SARS PLP yeast: -2.6%

Results for O=C1C2C3C=CC(C2C(=O)N1CN1CCOCC1)C1C2C(=O)N(CN4CCOCC4)C(=O)C2C31 (centres undefined) ?
NS1 function inh: 7.7%

How did Cc1ccc2nc(-c3ccc(NC(=O)COC(=O)c4cncc(Br)c4)cc3)sc2c1 do in these assays?
Shiga inhibitor: 64.3*; Cycloheximide cs: 38.7*; NS1 function inh: 3.6%; Pf growth 48h: 250.1%; Pf growth 96h: 301.2%; SARS PLP yeast: -7.9%

Results for CCN1CCN(c2ccc(S(=O)(=O)N3CCOCC3)cc2NC(=O)/C=C/c2ccc(OC)cc2OC)CC1 ?
Pf growth 48h: 10.4µM*; Pf growth 96h: inconclusive; SARS PLP yeast: 7.0%

Source: PubChem BioAssay (National Center for Advancing Translational Sciences (NCATS))
